36 compounds from PubChem BioAssay (NCATS) can be followed below.

The structures appear in SMILES notation. Results filed as inconclusive are left out. A call without a number means that no potency is given here. Calls of active or inactive are those of the source. The call rests on the fitted dose curve; in most records, active means well fitted cell-killing curve with a large enough effect; inconclusive means small, poorly fitted or top-dose-only effect; inactive means flat fitted curve, though single readings scatter.

The first experiment is described as follows: Cell Viability - LYMP2-008 (AID 980).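 Further: cells exposed to compound for 24 h at 37 °C; nearly all actives have a fitted effect of over 60% in size.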 To be noted: LYMP2-008 lymphoblastoid cell viability, qHTS; series mostly up to 92.2 µM. In outline: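 Measured: ATP-dependent luminescence, proportional to viable cell number, in human lymphoblastoid cells treated 24 hr with compound in complete culture medium. Values are AC50s from Hill-equation modelling of qHTS titrations.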
For `Oc1cccc(Cl)c1Cl`, the Potency result was “inactive”.
Still for that read-out and setting: with `CCC/C=N/O` the entry was “inactive”; with `Cc1cnc[nH]1`, “inactive”; with `CN(C)N=O`, “inactive”.
Turning to `COc1c(C(C)(C)C)cc([N+](=O)[O-])c(C)c1[N+](=O)[O-]`, the Potency result was “inactive”.
The same measure, in the same setting: with `C=C(Cl)CCl` the entry was “inactive”; with `CC12CC1(C)C(=O)N(c1cc(Cl)cc(Cl)c1)C2=O` (centres undefined), “inactive”.
Still for that read-out and setting: then `CC(C)(Cl)[N+](=O)[O-]`, with “inactive”.
Same read-out and setting: with `Cl/C=C/Cl` the entry was “inactive”; with `CCCCOCC1CO1` (centres undefined), “inactive”.
Take `O=C(O)c1cccc(Cl)c1`: the Potency entry was “inactive”.
On the same count and under the same terms, then `C1CC2OC2CC1C1CO1` (centres undefined), with “inactive”; and `Oc1c(Cl)cccc1Cl`, with “inactive”; and `ClCCOCCCl`, with “inactive”.
For the compound `CC(C)C#N`, the Potency result is “inactive”.
Same read-out and setting: then `Cl/C=C\Cl`, with “inactive”; and `CCBr`, with “inactive”.
With `O=[N+]([O-])c1ccc(Cl)c(Cl)c1Cl`, the Potency entry is “inactive”.
The same measure, in the same setting: with `N#CCCC#N` the entry was “inactive”; with `OCCBr`, “inactive”; with `C=CC(=O)OCCN(C)C`, “inactive”.
Regarding `CC(C)(C)C(O)(CCc1ccc(Cl)cc1)Cn1cncn1` (centres undefined), the Potency entry is “inactive”.
On the same count and under the same terms, then `CN=C=O`, with “inactive”.
Take `c1ccc(C2CO2)cc1` (centres undefined): the Potency result was “inactive”.
Take `CCCCCC[N+](=O)[O-]`: the Potency entry was “inactive”.
The same measure, in the same setting: with `OCC(Cl)CCl` (centres undefined) the entry was “inactive”; with `COc1ccc(C=O)cc1`, “inactive”; with `Nc1ccc(Cl)c(Cl)c1`, “inactive”.
Regarding `CC(=O)[O-].CC(=O)[O-].CC(=O)[O-].[Cr+3]`, the Potency entry was “inactive”.
Same read-out and setting: then `CC(=O)CCC(C)=O`, with “inactive”; and `CC(C#N)CCC#N` (centres undefined), with “inactive”.

The next experiment can be described thus: Cell Viability - LYMP2-010 (AID 981).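 Further: cells exposed to compound for 24 hours at 37 °C; nearly all actives have a fitted effect of over 55% in size.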 To be noted: LYMP2-010 lymphoblastoid cell viability, qHTS; series mostly up to 92.2 µM. In outline:
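This 24 hr viability screen uses LYMP2-010 lymphoblastoid cells, quantifies ATP via luciferase luminescence, and derives AC50 from Hill fits of qHTS concentration-response data.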
Regarding `Oc1cccc(Cl)c1Cl`, the Potency entry is “inactive”.
For the compound `CCC/C=N/O`, the Potency result was “inactive”.
The same measure, in the same setting: then `Nc1cccc2ccccc12`, with “inactive”.
Take `Cc1cnc[nH]1`: the Potency entry was “inactive”.
For the compound `CN(C)N=O`, the Potency result was “inactive”.
For `COc1c(C(C)(C)C)cc([N+](=O)[O-])c(C)c1[N+](=O)[O-]`, the Potency result was “inactive”.
The same measure, in the same setting: then `C=C(Cl)CCl`, with “inactive”; and `ClCCOCOCCCl`, with “inactive”; and `CC(C)(Cl)[N+](=O)[O-]`, with “inactive”.
The same measure, in the same setting: then `Cl/C=C/Cl`, with “inactive”; and `CCCCOCC1CO1` (centres undefined), with “inactive”.
On the same count and under the same terms, then `O=C(O)c1cccc(Cl)c1`, with “inactive”; and `C1CC2OC2CC1C1CO1` (centres undefined), with “inactive”; and `Oc1c(Cl)cccc1Cl`, with “inactive”.
Turning to `CCNCC`, the Potency entry is “inactive”.
Still for that read-out and setting: with `Cl/C=C\Cl` the entry was “inactive”; with `c1ccc2c(c1)CCNC2`, “inactive”.
Same read-out and setting: then `CCBr`, with “inactive”.
Consider `N#CCCC#N`, for which the Potency result is “inactive”.
With `C=CC(=O)OCCN(C)C`, the Potency entry was “inactive”.
In the case of `CC(C)(C)C(O)(CCc1ccc(Cl)cc1)Cn1cncn1` (centres undefined), the Potency entry is “inactive”.
Still for that read-out and setting: with `CN=C=O` the entry was “inactive”.
Still for that read-out and setting: then `OCC(Cl)CCl` (centres undefined), with “inactive”; and `COc1ccc(C=O)cc1`, with “inactive”; and `CC(=O)[O-].CC(=O)[O-].CC(=O)[O-].[Cr+3]`, with “inactive”.
As to `CC(=O)CCC(C)=O`, the Potency result is “inactive”.
Still for that read-out and setting: with `C=CC(=O)OCC(CC)CCCC` (centres undefined) the entry was “inactive”; with `CC(C#N)CCC#N` (centres undefined), “inactive”.
